# Bioassay records from PubChem BioAssay.
# An excerpt weighted towards active compounds, which were near 14% of everything screened.
# LASV entry inh = blocks Lassa virus binding to or entry into cells | Lassa virus pseudotype entry inhibition, cell reporter | Potency, µM (highest dose often 37.9 µM), usual class: inhibitors | actives 1.2% (n = 300,000); calls by dose curve; tested in HEK293 cells; note: nearly all actives have a fitted effect of over 50% in size
# Pf growth 96h = inhibits malaria parasite growth, 96 h. Potency, µM (highest dose often 28.7 µM), hits mostly inhibitors. P. falciparum luciferase reporter growth, 96 h. actives 6.9% (n = 320,000). AID 504834
#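 Cell-based qHTS: luciferase-tagged P. falciparum in erythrocytes (2% hematocrit, 0.05% parasitemia final) incubated with compounds for 96 hours, 37 C, 5% CO2; luciferase detection reagent then added and luminescence measured.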
# MARV entry inh = blocks Marburg virus binding to or entry into cells; Potency, µM (top dose mostly 37.8 µM), usual class: inhibitors; actives 1.8% (n = 300,000); AID 540276; Marburg virus pseudotyped entry inhibition, cell reporter; calls by dose curve; tested in HEK293 cells
# HCMV inh = inhibitors of human cytomegalovirus. HFF cells, HCMV-luciferase reporter, 72 h; stronger effect = lower value. activity change, negative = inhibition, % at 57.5 µM. actives 4.5% (n = 410,000). AID 1259415; in the data active = activity change below about -60%; inconclusive = no clear call, values can overlap the other calls; inactive = above about -39%
#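 Two compound doses tested in HFFs infected with HCMV-luciferase, MOI 1 PFU/cell, 72 h at 37C. Lysate luminescence read with OneGlo; data normalized against buffer-only and 10uM Salinomycin inhibitor controls.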
# HCV inhibitor = HCV inhibition; actives 3.4% (n = 340,000); Potency, µM (top dose mostly 41.8 µM), actives largely listed as inhibitors; AID 651820; Huh7.5.1 HCVcc-Cre infection, luciferase reporter, 44 h
#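 Infectious HCV cell culture screen: compound-treated cells (1,000/well, pre-plated 4 h) are infected with HCVcc-Cre at roughly 0.5 moi and grown 44 h. Infection is quantified by luciferase signal after 15 min substrate incubation at room temperature.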
# Pf growth 48h = P. falciparum growth inhibition at 48 hours (one generation) | Potency, µM (highest dose often 28.7 µM), hits mostly inhibitors | AID 504832 | P. falciparum luciferase growth in erythrocytes, 48 h | actives 5.9% (n = 310,000)
#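 Read-out is firefly luciferase luminescence from an integrated reporter in P. falciparum, so falling signal marks reduced parasite growth. Infected erythrocytes were at 2% hematocrit and 0.1% parasitemia (final) in Albumax-supplemented RPMI 1640.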
# A number is an active result; - = inactive; ? = inconclusive; . = no result shown. Unless noted, calls come from the whole dose curve; as a rule, active = well fitted inhibition curve with a large enough effect; inconclusive = small, poorly fitted or top-dose-only effect, or another doubt; inactive = no such curve, though single readings can be large or run the other way.
SMILES,LASV entry inh,Pf growth 96h,MARV entry inh,HCMV inh,HCV inhibitor,Pf growth 48h
Fc1ccccc1COc1cccc(/C=N/n2cnnc2)c1,-,.,?,-,-,-
Cc1cc(C)nc(SCc2nnc(SCC(=O)N3CCCc4ccccc43)n2C)n1,-,-,-,?,11.2µM,?
Cc1nc(C)c(C(=O)Nc2ncc([N+](=O)[O-])s2)o1,5.6µM,-,?,?,-,-
CSc1ccc(OC2(C)CCN(Cc3ccc(C(C)C)cc3)C2)cc1 (stereo not drawn),.,.,.,-,.,.
CCC(=O)Oc1cc(C(C)(C)C)cc2cc(-c3nc(-c4ccc(OC)cc4OC)no3)c(=O)oc12,-,.,.,-,.,.
Nc1nc(Cl)cc(Sc2ccc3ccccc3c2)n1,10µM,-,-,-,-,-
Cc1cc(C2=NNC(=NC3CC3)SC2)c(C)n1-c1c(C)n(C)n(-c2ccccc2)c1=O,-,-,-,-,-,-
O=C(c1ccc2c(c1)N(Cc1ccccc1)C(=O)CS2)N1CCOCC1,-,13µM,-,-,-,-
COc1ccccc1C1C=C(c2ccc(Cl)cc2)Nc2nc(-c3ccc(Cl)cc3)nn21 (stereo not drawn),?,.,?,-78.4,.,.
CC(C)(C)c1cc(C(=O)N/N=C/c2ccccc2O)n(-c2ccccc2)n1,?,?,?,-97,-,?
CCc1cc2c(s1)N(CC(=O)OC)C(=O)CN=C2c1ccccc1OC,-,8.28µM,-,-,-,-
Cc1cc(/C=C2\SC(=S)N(Cc3ccco3)C2=O)c(C)n1-c1ccccc1,?,?,?,-67,?,?
COc1ccc(CC(=O)Nc2nc(OCCN3CCCC3=O)cnc2-c2cccc(C(F)(F)F)c2)cc1,.,.,.,-,.,.
CCc1ccc(-n2c(=O)c3c4c(sc3n(CC(=O)c3ccc(Cl)cc3)c2=O)CCC4)cc1,-,.,-,-,.,.
COc1ccc(NC(=O)c2cc(-c3cc(C)ccc3O)n[nH]2)cc1Cl,-,?,-,-,?,2.1µM
COc1cccc(-c2nn(-c3ccccc3)cc2C(=O)Nc2nccs2)c1,-,?,?,?,?,7.38µM
Cc1ccc(S(=O)(=O)Nc2ccc3c(c2)C(=O)N([C@@H](C)CO)C[C@@H](C)[C@@H](CN(C)CC2CC2)OCCCC[C@@H](C)O3)cc1,.,.,.,-,.,.
N#Cc1cc(C(=O)c2cc(Br)ccc2O)cn(C2CC2)c1=O,-,?,-,-,-,?
Cc1cn2c(=O)cc(COc3ccccc3NC(=O)c3ccc(Cl)cc3)nc2s1,-,.,-,-,.,.
CC(C)(C)NC(=O)Cn1cc(S(=O)(=O)Cc2ccc(F)cc2)c2ccccc21,-,.,.,-,.,.
CCCc1cc(C(=O)Nc2ccccc2C(=O)OC)no1,.,12µM,.,-,10µM,-
NCCCCNS(=O)(=O)c1cccc2c(Cl)cccc12,.,.,4µM,.,.,.
COc1ccc(C(C(=O)NC2CCCCC2)N(C(=O)CCl)c2ccc(Cl)cc2)cc1 (stereo not drawn),?,3.7µM,?,-101,0.56µM,-
COC(=O)c1c(-c2ccc(OC)cc2)sc2ccccc12,.,?,.,.,-,?
Cc1nc(N2CCN(c3ccccn3)CC2)c2c(C)c(C(=O)Nc3c(C)cc(Br)cc3C)sc2n1,.,-,.,-,?,1.9µM
SMILES,LASV entry inh,Pf growth 96h,MARV entry inh,HCMV inh,HCV inhibitor,Pf growth 48h
Cc1ccc(CNC(=O)C2CCC(=O)N(CCc3ccc(Cl)cc3)C2)s1 (stereo not drawn),-,?,-,.,-,-
COC(=O)C(Nc1cc(OC)ccc1OC)(c1cccc(OC)c1)C(Nc1cc(OC)ccc1OC)c1ccc(Br)cc1 (stereo not drawn),.,.,.,-,.,.
O=C(NC(=O)c1ccccc1O)c1ccc(C(F)(F)F)cc1,?,2.3µM,?,-,?,?
Cc1cccc(OCCCN2CCCCCC2)c1,?,-,?,-,31.6µM,-
O=C(Nc1cccc(-c2nc3cccnc3s2)c1)c1cccc(Br)c1,-,.,-,-66.6,.,.
CCOC(=O)CNC(=O)C1c2ccccc2C(=O)N(c2ccc(OC)cc2)C1c1ccc(OC)cc1 (stereo not drawn),?,.,-,-,-,.
NC1=NC(c2ccccc2)N=C(Nc2ccccc2)N1 (stereo not drawn),.,2.94µM,.,-,.,4.65µM
